# Data reported in PubChem BioAssay.
# Calls of active or inactive are those of the source. Unless noted, no rule for the calls is given here.
# Key:
# [1] = HepG2 liver cancer cell viability effects, profiling panel, resazurin fluorescence, 24 h, PK04 Diversity Set (AID 1172); details: higher = more signal
# [2] = basal S. cerevisiae growth modulation, no modifier, primary screen, OD600, strain BY4716, 24 h, basal condition (AID 1173); details: OD600, 24 h, higher = more signal, called active from +8 up or from −8 down
# [3] = MM1S myeloma cell viability, profiling panel, resazurin fluorescence, basal, 24 h, PK04 Diversity Set (AID 1174); details: higher = more signal, called active from +8 up or from −8 down;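 also: MM1S multiple myeloma cell line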
# [4] = molecular target: Dihydroorotate dehydrogenase (quinone), mitochondrial (Plasmodium falciparum (isolate 3D7)) (UniProt Q08210); test: PfDHODH enzyme inhibitors, primary screen, biochemical, C-terminal His tag, absorbance 600 nm (AID 1175); details: DCIP absorbance 600 nm, higher = more signal, called active from +8 up or from −8 down;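 also: recombinant parasite enzyme with a five histidine tag at its C terminus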
# [5] = P. aeruginosa biofilm formation inhibitors, primary screen, strain PAO1, LB-PBS medium, absorbance 600 nm (AID 1176); details: P. aeruginosa PAO1 growth/biofilm, A600, 12 h; higher = more signal
# [6] = S. cerevisiae RM11-1a growth modifiers, primary screen, strain RM11-1a, OD600, basal, 24 h (AID 1177); details: OD600, 24 h, higher = more signal, called active from +8 up or from −8 down;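 also: cultures grown under basal conditions with no added stressor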
# [7] = E. coli acrAB mutant growth effects, primary screen, E. coli filamentation inducers, strain DRC39, OD650, 24 h (AID 1178); details: higher = more signal, called active from +8 up or from −8 down;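 also: growth measured as culture turbidity by optical density at 650 nm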
# [8] = E. coli acrAB mutant growth effects, primary screen, E. coli filamentation inducers, strain DRC39, OD650, 48 h (AID 1179);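 also: screen aims at cell division blockers that make cells filament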; details: E. coli DRC39 delta-acrAB growth, higher = more signal, called active from +8 up or from −8 down
# [9] = RPMI8226 myeloma cell viability, profiling panel, resazurin fluorescence, basal, 24 h, PK04 Diversity Set (AID 1180); details: higher = more signal;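 also: RPMI8826 multiple myeloma cell line at 5000 cells per well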
# [10] = molecular target: E3 ubiquitin-protein ligase XIAP (Homo sapiens) (UniProt P98170); test: XIAP binders, primary screen, biophysical, small-molecule microarray, fluorescence 635 nm (AID 1181); details: small-molecule microarray binding, higher = more signal;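 also: score merges 667 nm emission and signal to noise over triplicate slides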
# [11] = tested on: XIP peptide (Xip251-270) binding; test: small-molecule binders of XIP peptide, primary screen, biochemical, small-molecule microarray, fluorescence 635/667 nm, 0.1 µg/mL protein (AID 1182); details: fluorescent protein binding, 635 nm, higher = more signal, called active from +8 up or from −8 down
# XIP peptide (Xip251-270) = test: small-molecule binders of XIP peptide, primary screen, biochemical, small-molecule microarray, fluorescence 635/667 nm, 0.5 µg/mL protein (AID 1183); details: small-molecule microarray binding, fluorescence 635 nm; higher = more signal
# [12] = Plasmodium falciparum growth inhibition, primary screen, strain 3D7, DAPI fluorescence, 100 nL (AID 1184);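 also: parasites grown inside human red blood cells in medium with human serum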; details: P. falciparum 3D7 growth, 3 d, higher = more signal
# [13] = molecular target: Homeobox protein Hox-A13 (Mus musculus) (UniProt Q62424); test: inhibitors of HoxA13-DNA binding, primary screen, biochemical, fluorescence polarization, labeled oligonucleotide (AID 1185); details: 15 min, higher = more signal, called active from +8 up or from −8 down
# [14] = inhibitors of hydroxyurea-induced Chk1 phosphorylation, primary screen, imaging, HeLa, phospho-Chk1 antibody, percent positive cells (AID 1186); details: hydroxyurea-induced phospho-Chk1 immunofluorescence imaging, higher = more signal
# [15] = inhibitors of hydroxyurea-induced Chk1 phosphorylation, primary screen, imaging, HeLa, phospho-Chk1 nuclear intensity (AID 1187); details: hydroxyurea-induced phospho-Chk1 immunofluorescence imaging, higher = more signal
# Dihydroorotate dehydrogenase (quinone), mitochondrial (Plasmodium falciparum (isolate 3D7)), sequence (Q08210 whole entry, looked up): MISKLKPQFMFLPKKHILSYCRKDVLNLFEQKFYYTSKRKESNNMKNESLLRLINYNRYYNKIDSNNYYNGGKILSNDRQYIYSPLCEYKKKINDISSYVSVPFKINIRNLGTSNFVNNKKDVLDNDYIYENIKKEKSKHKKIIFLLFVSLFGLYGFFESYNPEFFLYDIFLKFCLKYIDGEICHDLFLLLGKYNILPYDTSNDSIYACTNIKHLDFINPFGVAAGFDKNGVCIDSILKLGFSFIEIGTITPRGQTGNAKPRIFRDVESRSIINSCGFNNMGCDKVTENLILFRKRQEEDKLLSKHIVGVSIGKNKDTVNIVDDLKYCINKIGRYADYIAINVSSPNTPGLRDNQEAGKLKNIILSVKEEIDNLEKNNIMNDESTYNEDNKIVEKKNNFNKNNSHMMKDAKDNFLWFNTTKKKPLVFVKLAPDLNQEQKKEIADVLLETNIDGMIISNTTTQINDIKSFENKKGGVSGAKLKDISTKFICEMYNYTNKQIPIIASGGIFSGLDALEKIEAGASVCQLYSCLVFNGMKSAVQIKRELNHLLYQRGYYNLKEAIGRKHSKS
# Homeobox protein Hox-A13 (Mus musculus), sequence (Q62424 whole entry, looked up): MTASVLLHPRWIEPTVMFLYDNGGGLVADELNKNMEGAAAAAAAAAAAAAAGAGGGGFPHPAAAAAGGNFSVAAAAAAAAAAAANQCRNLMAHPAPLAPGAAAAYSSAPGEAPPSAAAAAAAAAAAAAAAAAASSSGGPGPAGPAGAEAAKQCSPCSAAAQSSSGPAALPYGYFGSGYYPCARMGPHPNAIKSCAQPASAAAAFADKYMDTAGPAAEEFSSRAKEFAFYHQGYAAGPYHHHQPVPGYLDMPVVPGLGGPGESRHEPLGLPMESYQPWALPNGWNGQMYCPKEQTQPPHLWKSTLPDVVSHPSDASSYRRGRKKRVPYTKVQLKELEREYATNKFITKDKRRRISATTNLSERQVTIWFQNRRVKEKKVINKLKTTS
# E3 ubiquitin-protein ligase XIAP (Homo sapiens), sequence (P98170 whole entry, looked up): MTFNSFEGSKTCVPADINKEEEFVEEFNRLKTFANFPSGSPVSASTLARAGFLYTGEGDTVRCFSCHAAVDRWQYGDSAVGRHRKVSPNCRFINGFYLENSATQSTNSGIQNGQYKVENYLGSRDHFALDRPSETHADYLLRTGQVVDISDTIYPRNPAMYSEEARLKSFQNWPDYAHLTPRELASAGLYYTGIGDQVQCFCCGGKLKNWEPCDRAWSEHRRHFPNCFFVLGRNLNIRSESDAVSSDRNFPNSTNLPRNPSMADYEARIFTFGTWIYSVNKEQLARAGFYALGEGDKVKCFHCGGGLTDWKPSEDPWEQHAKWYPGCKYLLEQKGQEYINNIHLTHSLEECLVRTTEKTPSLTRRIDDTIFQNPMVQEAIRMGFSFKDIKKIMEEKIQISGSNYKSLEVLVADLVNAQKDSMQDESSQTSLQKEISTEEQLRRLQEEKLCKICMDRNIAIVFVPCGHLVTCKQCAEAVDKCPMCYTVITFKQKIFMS
SMILES,z-score [1],z-score [2],z-score [3],composite z-score [4],z-score [5],z-score [6],z-score [7],z-score [8],z-score [9],composite z-score [10],composite z-score [11],composite z-score (XIP peptide (Xip251-270)),z-score [12],z-score [13],z-score [14],z-score [15]
C=C(CCCC)/C(=C/C[C@H](OC(C)=O)c1ccc(CO)o1)c1cc(C(=O)OC)ccc1OC,-0.577,-0.31 (inactive),-0.871 (inactive),-2.01 (inactive),0.0842 (inactive),0.0837 (inactive),-0.729 (inactive),-0.776 (inactive),-0.641,-0.322,0.485 (inactive),0.73,-1.52,-4.44 (inactive),-0.92 (inactive),-0.469 (inactive)
O=C1OCCC/C=C\[C@H]2OC34C=CCN(Cn5nnc6ccccc65)C(=O)[C@H]3N(CCCO)C(=O)[C@@H]4C12 (stereo not given in full),0.558,0.351 (inactive),0.42 (inactive),-0.0502 (inactive),0.77 (inactive),-0.44 (inactive),0.339 (inactive),0.0024 (inactive),0.702,0.301,-0.021 (inactive),0.652,-0.0008,-4.13 (inactive),0.472 (inactive),-0.103 (inactive)
C=CCN1C(=O)[C@]2(Cc3ccccc31)N=C(c1ccc(OCCCO)cc1)O[C@@H]2c1ccccc1,-1.05,-2.22 (inactive),-1.48 (inactive),-0.699 (inactive),0.134 (inactive),0.821 (inactive),-1.3 (inactive),-0.802 (inactive),-1.33,-0.0062,0.526 (inactive),0.791,-2.07,-4.97 (inactive),-0.149 (inactive),0.0449 (inactive)
COCCOC(=O)N1C(=O)[C@@]2(c3cc(C#CC4=CCCCC4)ccc31)[C@H](c1ccc(OCCO)cc1)N1[C@H](c3ccccc3)[C@H](c3ccccc3)OC(=O)[C@H]1[C@@H]2C(=O)Nc1nc2ccccc2s1,1.16,1.65 (inactive),-0.396 (inactive),0.123 (inactive),3.34 (inactive),2.68 (inactive),-0.169 (inactive),0.422 (inactive),0.584,0.061,-0.166 (inactive),0.622,-1.29,3.94 (inactive),-0.446 (inactive),-1.1 (inactive)
CCCCN1CC=CC23O[C@@H]4/C=C\CCCOC(=O)C4[C@H]2C(=O)N(C(C)CO)[C@@H]3C1=O (stereo not given in full),-0.901,-0.138 (inactive),0.196 (inactive),-0.415 (inactive),-0.857 (inactive),0.429 (inactive),0.742 (inactive),0.738 (inactive),0.442,-0.157,0.502 (inactive),-0.269,0.494,-4.24 (inactive),0.166 (inactive),0.711 (inactive)
COCCOC(=O)N1C(=O)[C@@]2(c3cc(C#CC4=CCCCC4)ccc31)[C@H](C(=O)N1CCN(c3ncccn3)CC1)[C@H]1C(=O)O[C@H](c3ccccc3)[C@H](c3ccccc3)N1[C@@H]2c1ccc(OCCO)cc1,0.156,1.31 (inactive),0.162 (inactive),-0.204 (inactive),3.13 (inactive),1.69 (inactive),0.208 (inactive),-0.564 (inactive),-0.147,-0.0389,0.499 (inactive),0.463,-2.08,1.96 (inactive),0.0924 (inactive),0.501 (inactive)
C=CCC(OC(C)=O)[C@@H]1[C@@H](N(Cc2ccc(-c3ccccc3)cc2)C(=O)c2ccc(C)cc2)c2cc(OCCCO)ccc2N1C(=O)c1ccc2ccccc2n1 (stereo not given in full),1.53,-0.769 (inactive),1.3 (inactive),-0.772 (inactive),0.833 (inactive),-1.99 (inactive),2.06 (inactive),1.82 (inactive),0.924,-0.0663,-0.218 (inactive),-0.876,-0.62,-1.29 (inactive),-0.641 (inactive),-0.346 (inactive)
Cc1ccc(S[C@]2(C(=O)NCC(F)(F)F)CC(=O)N(C3Cc4ccccc4C3)[C@@H]2c2ccc(CO)cc2I)cc1,0.788,-3.18 (inactive),-2.74 (inactive),0.427 (inactive),0.0898 (inactive),-0.391 (inactive),0.715 (inactive),0.503 (inactive),-1.32,0.0499,0.448 (inactive),-0.273,0.178,-2.85 (inactive),0.0501 (inactive),0.637 (inactive)
CCCCC(=C=CC[C@H](O)c1ccccc1OCCO)C[C@H](O)c1cc(Cl)cc(Cl)c1O,-0.268,-4.13 (inactive),-0.392 (inactive),-1.69 (inactive),0.33 (inactive),0.31 (inactive),0.504 (inactive),0.32 (inactive),-0.45,-0.138,0.776 (inactive),0.832,-1.09,-4.23 (inactive),0.0899 (inactive),1.23 (inactive)
COc1ccc([Si](C)(C)[C@@H]2[C@@H](CCO)O[C@]3(C(=O)N(Cc4cccc(N(C=O)c5ccccc5)c4)c4ccccc43)[C@H]2C)cc1,-2.41,1.27 (inactive),-3.21 (inactive),-0.82 (inactive),-0.0818 (inactive),4.68 (inactive),-0.818 (inactive),-1.62 (inactive),-2.73,0.0449,1.31 (inactive),0.675,-2.51,-0.551 (inactive),-0.79 (inactive),-0.438 (inactive)
